PubChem BioAssay (EPA / NIEHS)
Values joined by “and” are separate entries in the source; they are usually repeats but may differ in a detail not shown here. Identical values can stand only once. Inconclusive results are not listed. More than one record can exist for a structure, and the calls need not agree. Active and inactive are the calls of the source. Rule for the calls, unless noted: active = hit-call score of the fitted dose curve at least 0.9, where 1 is the maximum; inactive = score below 0.9.

Columns and labels:
[1] = target: Nucleoli Translocation, AR (gene 367) (UniProt P10275); test: UPITT_HCI_U2OS_AR_TIF2_Nucleoli_Agonist: University of Pittsburgh U2OS Androgen Receptor-Transcriptional Intermediary Factor 2 (AR-TIF2) Agonism High Content Imaging Assay for Nucleoli Translocation (AID 2283998; active = hit-call score of the fitted dose curve at least 0.9, where 1 is the maximum)
Nucleoli Translocation, AR (gene 367), sequence (P10275 whole entry, looked up): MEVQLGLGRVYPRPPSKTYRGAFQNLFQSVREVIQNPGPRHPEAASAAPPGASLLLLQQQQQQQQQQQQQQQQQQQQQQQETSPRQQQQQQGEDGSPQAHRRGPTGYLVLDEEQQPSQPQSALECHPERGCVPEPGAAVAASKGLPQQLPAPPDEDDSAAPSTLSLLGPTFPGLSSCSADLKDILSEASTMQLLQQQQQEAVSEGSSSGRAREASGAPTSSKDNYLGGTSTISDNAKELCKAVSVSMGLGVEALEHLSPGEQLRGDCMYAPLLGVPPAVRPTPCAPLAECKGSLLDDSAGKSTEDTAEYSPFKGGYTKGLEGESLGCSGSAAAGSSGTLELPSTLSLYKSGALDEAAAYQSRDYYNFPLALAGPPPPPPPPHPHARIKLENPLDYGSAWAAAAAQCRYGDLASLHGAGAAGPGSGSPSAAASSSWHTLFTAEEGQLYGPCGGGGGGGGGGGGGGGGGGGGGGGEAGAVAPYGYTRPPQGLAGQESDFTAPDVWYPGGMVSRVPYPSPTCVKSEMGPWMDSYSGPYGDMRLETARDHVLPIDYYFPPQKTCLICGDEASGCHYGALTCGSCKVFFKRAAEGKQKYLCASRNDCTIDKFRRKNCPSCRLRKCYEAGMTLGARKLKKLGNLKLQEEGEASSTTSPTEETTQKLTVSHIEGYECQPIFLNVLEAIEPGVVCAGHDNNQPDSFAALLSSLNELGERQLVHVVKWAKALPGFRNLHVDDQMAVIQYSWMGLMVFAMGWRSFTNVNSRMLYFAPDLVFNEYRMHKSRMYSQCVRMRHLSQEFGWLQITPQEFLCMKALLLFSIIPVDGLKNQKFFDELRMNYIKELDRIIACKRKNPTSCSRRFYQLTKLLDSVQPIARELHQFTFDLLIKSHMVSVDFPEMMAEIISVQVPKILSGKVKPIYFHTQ
Outline: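 U2OS cells expressing RFP-tagged human AR and GFP-tagged TIF2; red fluorescence in nucleoli quantified by high-content imaging. Primary screen at 20 uM final (0.2% DMSO); concentration-response 0.195–50 uM (0.5% DMSO), fitted upward versus DMSO.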

[2] = target: Ratio of Nucleoli Translocation and Cytoplasm, AR (gene 367) (UniProt P10275); test: UPITT_HCI_U2OS_AR_TIF2_Nucleoli_Cytoplasm_Ratio_Antagonist: University of Pittsburgh U2OS Androgen Receptor-Transcriptional Intermediary Factor 2 (AR-TIF2) Antagonism High Content Imaging Assay for Ratio of Nucleoli Translocation and Cytoplasm (AID 2283999; active = hit-call score of the fitted dose curve at least 0.9, where 1 is the maximum;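 note: antagonists lower the DHT-driven ratio of nucleolar to cytoplasmic red signal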)
Ratio of Nucleoli Translocation and Cytoplasm, AR (gene 367), sequence (P10275 whole entry, looked up, the tested form may be a part): as the sequence (P10275 whole entry, looked up) above
Outline: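 Human osteosarcoma U2OS line, AR fused to RFP, coactivator TIF2 fused to GFP. Cpds 20 uM final, 0.2% DMSO (screen); 0.195–50 uM final, 0.5% DMSO (CRC). Endpoint: nucleoli/cytoplasm red signal ratio, DHT as baseline, loss-of-signal antagonist mode.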

[3] = target: Ratio of Nucleoli Translocation and Cytoplasm, AR (gene 367) (UniProt P10275); test: UPITT_HCI_U2OS_AR_TIF2_Nucleoli_Cytoplasm_Ratio_Agonist: University of Pittsburgh U2OS Androgen Receptor-Transcriptional Intermediary Factor 2 (AR-TIF2) Agonism High Content Imaging Assay for Ratio of Nucleoli Translocation and Cytoplasm (AID 2284000; active = hit-call score of the fitted dose curve at least 0.9, where 1 is the maximum;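 note: hits raise the red nucleolar to cytoplasm ratio above vehicle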)
Outline: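 Read-out first: nucleolar-to-cytoplasm ratio of red (AR-RFP) signal, quantified by high-content imaging in U2OS cells co-expressing TIF2-GFP. Activity is scored as signal increase over DMSO. Single-point screening used 20 uM final (0.2% DMSO).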

[4] = CCTE_Shafer_MEA_acute_spike_number: CCTE's Neural Acute Assay for Total Number of Spikes, Shafer Lab (AID 2284008);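 for AC50: curve fitted for decrease in spike count so AC50 reflects inhibitors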
Outline: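 Rat primary cortical neurons on 48-well MEA plates, DIV 13 or 15, at 37 C. 40 min baseline then 40 min with compound (0.03-40 uM); spikes detected at 8x rms noise, expressed as percent change from baseline.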

[5] = CCTE_Shafer_MEA_acute_firing_rate_mean: CCTE's Neural Acute Assay for Mean Firing Rate, Shafer Lab (AID 2284009);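 note: analyzed for loss of signal so actives lower firing rate relative to DMSO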
Outline: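 Percent change in well-mean firing rate was derived from extracellular spikes detected at 8x rms noise (300-5000 Hz band-pass) before and after a 40-min compound exposure. Cultures were primary rat cortical neurons, tested at 0.03-40 uM.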

[6] = CCTE_Harrill_HTTr_Viability_MCF7: CCTE's 6-hour Cell Viability Assessment for the High-Throughput Transcriptomics (HTTr) Platform, in MCF-7 cells cultured in DMEM + 10% fetal bovine serum, Harrill Lab (AID 2284010)
Outline: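 Cells were dosed with chemicals in an eight-point dilution series, imaged 6 hours later for propidium iodide uptake, and the endpoint was analyzed by bidirectional fitting against DMSO as negative control.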

[7] = CCTE_Harrill_HTTr_Apoptosis_MCF7: CCTE's 6-hour Apoptosis Assessment for the High-Throughput Transcriptomics (HTTr) Platform, in MCF-7 cells cultured in DMEM + 10% fetal bovine serum, Harrill Lab (AID 2284011)
Outline: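 MCF-7 cells in DMEM + 10% FBS exposed 6 h to chemicals over an eight-point dilution series. Caspase-3/7 activation imaged by high-content CellEvent Green staining; fitted bidirectionally versus DMSO.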

[8] = CCTE_Shafer_MEA_acute_burst_number: CCTE's Neural Acute Assay for Single-Electrode Bursts, Shafer Lab (AID 2284013)
Outline: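 Spontaneous network activity of primary rat cortical neurons was recorded extracellularly on microelectrode arrays at 37 C, with 40-min periods before and during exposure to 0.03-40 uM compound on DIV 13 or 15.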

[9] = CCTE_Shafer_MEA_acute_burst_duration_mean: CCTE's Neural Acute Assay for Mean Burst Duration, Shafer Lab (AID 2284014);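 note: hits are decreases in mean burst duration relative to DMSO controls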
Outline: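 Read-out is the per-well percent change in mean burst duration (first to last spike within a single-electrode burst) between 40-min recordings before and after compound. Cultures were primary rat cortical neurons on MEAs, dosed at 0.03-40 uM on DIV 13 or 15.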

[10] = CCTE_Shafer_MEA_acute_interburst_interval_mean: CCTE's Neural Acute Assay for Mean Interburst Interval, Shafer Lab (AID 2284016);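 note: percent change of mean interburst interval versus each well's own pre-dose baseline; curves fitted for decrease in interburst interval relative to DMSO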
Outline: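 MEA recording of spontaneous network bursting in primary rat cortical cultures; mean interburst interval was compared before and after a 40-min compound exposure (0.03-40 uM) and expressed as percent change, relative to DMSO.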

[11] = CCTE_Shafer_MEA_acute_burst_percentage_mean: CCTE's Neural Acute Assay for Percentage of Spikes in a Burst, Shafer Lab (AID 2284017);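 for AC50: curve fitted for loss of signal so potency reflects decreased burst percentage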
Outline: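 Compounds were tested at 0.03-40 uM on primary rat cortical neuron networks grown over microelectrodes, with at least three wells per compound. Spontaneous firing was recorded for 40 min before and 40 min after dosing, and the change in burst percentage was computed per well.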

[12] = CCTE_Shafer_MEA_acute_burst_percentage_std: CCTE's Neural Acute Assay for Standard Deviation of Burst Percentage, Shafer Lab (AID 2284018);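 note: fitted in the negative direction so actives lower burst percentage SD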
Outline: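 Value is percent change from baseline in the across-electrode SD of spikes-in-bursts percentage, wells with >/= 10 active electrodes. Acute 40-min exposure to 0.03-40 uM on DIV 13 or 15 rat cortical cultures, recorded at 37 C after 40-min baseline.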

[13] = CCTE_Shafer_MEA_acute_per_network_burst_spike_number_std: CCTE's Neural Acute Assay for Standard Deviation of Number of Spikes in a Network Burst, Shafer Lab (AID 2284020);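 note: fitted for decrease in spike-number SD versus DMSO so actives lower it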
Outline: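 Spontaneous network activity of primary rat cortical neurons is recorded extracellularly before and after a 40-min compound exposure (0.03-40 uM) at 37 C. The endpoint is the well's percent change in burst spike-number SD.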

[14] = CCTE_Harrill_HTTr_CellCount_MCF7: CCTE's Cell Proliferation Assessment for the High-Throughput Transcriptomics (HTTr) Platform, Harrill Lab (AID 2284012; active = hit-call score of the fitted dose curve at least 0.9, where 1 is the maximum;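 note: count of Hoechst-stained nuclei per well by high-content imaging in MCF-7 cells; cells exposed to compound for six hours; intended direction is loss of nuclei count meaning fewer cells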)
Outline: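 Chemicals in eight-point dilution series are added to MCF-7 cells for six hours, nuclei are stained with Hoechst and imaged, and per-well nuclei counts are fitted in both directions relative to DMSO controls.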

[15] = CCTE_Simmons_MITO_basal_resp_rate: CCTE's HepG2 Seahorse XF Respirometric Screening Assay at Basal Respiratory State, Simmons Lab (AID 2284001); conditions: actives raise or lower the signal
Outline: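 HepG2 respirometry; 7-pt titration 125 nM–100 uM final; kinetic OCR at 6 min intervals for 72 min; n=3 biological, technical singles; DMSO baseline, gain or loss fit; fenpyroximate (decrease) and 2,4-DNP (increase) controls.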

[16] = CCTE_Simmons_MITO_viability: CellTiter-Glo Viability Assessment for CCTE's HepG2 Seahorse XF Respirometric Screening Assay [post-hoc], Simmons Lab (AID 2284007; active = hit-call score of the fitted dose curve at least 0.9, where 1 is the maximum;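 for AC50: cells exposed to chemical for 90 min before the ATP read; actives lower ATP signal relative to DMSO baseline meaning reduced viability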)
Outline: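 After the Seahorse oxygen-consumption sequence (basal, FCCP, rotenone/antimycin A; 72 min total), HepG2 viability was scored as ATP content by bioluminescence. Chemicals ran at seven concentrations up to 100 uM final for 90 min.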

[17] = tested on: DIO1 (gene 1733); test: CCTE_GLTED_hDIO1: CCTE's human Deiodinase 1 (DIO1) Inhibition Assay, Great Lakes Toxicology and Ecology Division (GLTED) Lab (AID 2283987; active = hit-call score of the fitted dose curve at least 0.9, where 1 is the maximum;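 note: isolated human DIO1 enzyme in a cell-free setup rather than cells; enzyme activity read as free iodide liberated from substrate via Sandell-Kolthoff colorimetry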)
Outline: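 Cell-free human DIO1 enzyme incubated 3 h with test chemical; iodide freed from substrate then measured by Sandell-Kolthoff absorbance. Run in triplicate; loss of signal relative to DMSO taken as inhibition.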

[18] = target: Nucleoli Translocation, AR (gene 367) (UniProt P10275); test: UPITT_HCI_U2OS_AR_TIF2_Nucleoli_Antagonist: University of Pittsburgh U2OS Androgen Receptor-Transcriptional Intermediary Factor 2 (AR-TIF2) Antagonism High Content Imaging Assay for Nucleoli Translocation (AID 2283997; active = hit-call score of the fitted dose curve at least 0.9, where 1 is the maximum)
Outline: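 Measured quantity was AR-RFP fluorescence localized to nucleoli in engineered U2OS cells also bearing TIF2-GFP, acquired on automated high-content imagers. Primary testing used 20 uM compound; actives were confirmed in triplicate wells.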

Measured: AC50

C[N+](C)(C)CC1CO1 (centres undefined)
inactive: [1] | [2] | [3] | [4] | [5] | [6] | [7] | [8] | [9] | [10] | [11] | [12] | [13]

COC(=O)Nc1nc2ccccc2[nH]1
inactive: [1] | [4] | [5] | [6] | [7] | [14] | [8] | [9] | [10] | [11] | [12] | [13]

CC(C)COC(=O)c1ccccc1C(=O)OCC(C)C
active: [15] 56.3 µM | [4] 7.13 µM | [5] 7.16 µM | [9] 20 µM | [11] 9.02 µM | [13] 8.5 µM
inactive: [16] | [6] | [7] | [14] | [8] | [10] | [12]

CCOC(=O)[C@]1(c2ccccc2)Oc2ccccc2[C@@H]1N
active: [15] 43.2 µM
inactive: [16] | [6] | [7]

CCCCOC(=O)c1ccccc1C(=O)OCc1ccccc1
inactive: [6] | [7] | [14] | [9]
active: [4] 3.11 µM | [5] 3.11 µM | [8] 2.71 µM | [10] 3.83 µM | [11] 6.09 µM | [12] 5 µM | [13] 5 µM

COP(=S)(OC)SCN1C(=O)c2ccccc2C1=O
inactive: [6] | [7] | [14]
active: [17] 50.9 µM

Clc1ccc(C(c2ccc(Cl)cc2)C(Cl)Cl)cc1
active: [4] 2.95 µM | [5] 2.94 µM | [8] 2.56 µM | [11] 5.41 µM | [13] 6.77 µM
inactive: [6] | [7] | [14] | [9] | [10] | [12]

CCNS(=O)(=O)C(F)(F)C(F)(F)C(F)(F)C(F)(F)C(F)(F)C(F)(F)C(F)(F)C(F)(F)F
inactive: [18] | [3] | [6] | [7]

CCC[CH2][Sn]([Cl])([CH2]CCC)[CH2]CCC
inactive: [9] | [10] | [12] | [13]
active: [15] 4.86 µM | [16] 11.9 µM | [4] 40.1 nM and 70.2 nM | [5] 40.3 nM and 70.2 nM | [6] 11.8 µM | [7] 10.9 µM | [14] 17.2 µM | [8] 40 nM and 66.5 nM | [9] 0.347 µM | [10] 0.382 µM | [11] 221 nM and 330 nM | [12] 7.27 µM | [13] 0.239 µM
